PubChem BioAssay (NCATS)
“And” between values parts separate entries of the source, which are not always exact repeats. Equal entries are not always repeated. Results filed as inconclusive are left out. A number with no mark means an inactive call. The source made the active and inactive calls. Calls come from the whole dose curve; as a rule, active = well fitted curve in the direction sought with a large enough effect; inconclusive = small, poorly fitted or top-dose-only effect, or another doubt; inactive = no such curve, though single readings can be large; an effect the other way counts as inactive or inconclusive.

Key:
[1] = Viability qHTS for spleen associated tyrosine kinase inhibitor (SYKi) drug resistant MV4-11 cells (AID 1963824); note: nearly all actives have a fitted effect of over 35% in size; note: potency is the fitted concentration of half-maximal effect
How it was run: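 SYK-inhibitor-resistant MV4-11 AML cells were seeded at 500 per well onto compound and cultured 72 hours (37 °C, 5% CO2). CellTiter-Glo was then added, and after 10 min at room temperature, luminescence gave viability.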

[2] = Cellular viability qHTS for adrenocortical cancer (ACC) cell line SW-13 (AID 1963989); conditions: SW-13 ACC cells viability, CellTiter-Glo, 48 h; activity (max response): active compounds read low;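 note: cells grown in serum-free medium with ITS supplement; % is set by controls: 0 for no effect and ±100 for the full control effect; nearly all actives have a fitted effect of over 65% in size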
How it was run: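 48 h treatment, SW-13 in ITS/DMEM serum-free; doses up to 46 uM; readout CellTiter-Glo luminescence; curve fit four-parameter logistic.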

[3] = Cellular viability qHTS for adrenocortical cancer (ACC) cell line NCI-H295R (AID 1963990); note: nearly all actives have a fitted effect of over 60% in size; note: potency is the fitted concentration of half-maximal effect
How it was run: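 Compound titrations (up to 46 uM final) are applied to NCI-H295R cultures for 48 h at 37C. Viable cell number is estimated by CellTiter-Glo signal, normalised to DMSO and doxorubicin controls.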

SMILES | Potency [1] | activity (max response) [2] [%] | Potency [3]
CC(C)C(C)(C)C(C)(C)C(C)(C)S | 5.45 µM (active) | 7.64 | inactive
C[C@@H]1COCCN1c1cc(-c2ccnn2C)c2ccnc(-c3ccn[nH]3)c2n1 | 0.0934 µM (active) |  | 0.158 µM (active)
COc1ccc(-c2ccc3c(N4CCOC[C@@H]4C)nc(N4CCOC[C@@H]4C)nc3n2)cc1CO | 0.148 µM (active) |  | 0.178 µM (active)
CN(C)CCOC1=Cc2ccccc2Sc2ccc(Cl)cc21 | 15 µM (active) |  | 20.6 µM (active)
Cc1cc(-c2ccccc2)nnc1NCCN1CCOCC1 | inactive |  | inactive
O=C(N/N=C/c1ccc([N+](=O)[O-])o1)c1ccc(O)cc1 | 16.8 µM (active) |  | 7.31 µM (active)
CC(C)NC(=O)C1CCC(n2c(NC(=O)c3ccc(F)cc3)nc3ccc(CN4CCC(C(C)(C)O)CC4)cc32)CC1 (centres undefined) | 2.04 µM (active) |  | 10.1 µM (active)
OCc1c[nH]c2ccccc12 | 24.3 µM (active) |  | 22.4 µM (active)
CC(C)(C)C(=O)C(Oc1ccc(Cl)cc1)n1ccnc1 (centres undefined) | 20.6 µM (active) | -11.3 | inactive
CS(=O)(=O)N1CCN(Cc2cc3nc(-c4cccc5[nH]ncc45)nc(N4CCOCC4)c3s2)CC1 | 461 nM (active) and 2.09 µM (active) |  | 2.24 µM (active)
CS(=O)(=O)Nc1cc2occ(NC=O)c(=O)c2cc1Oc1ccccc1 | inactive |  | inactive
CC[C@H](NC(=O)[C@H](C)NC)C(=O)N1C[C@@H](O)C[C@H]1Cc1c(-c2[nH]c3cc(F)ccc3c2C[C@@H]2C[C@H](O)CN2C(=O)[C@H](CC)NC(=O)[C@H](C)NC)[nH]c2cc(F)ccc12 | 0.0074 µM (active) |  | inactive
CC(C)(CNC(=O)c1cccc(-c2noc(C(F)(F)F)n2)c1)c1coc(-c2ccccc2)n1 | 14.8 µM (active) |  | inactive
CC(C)(C)C1CCC(CC2=C(O)c3ccccc3C(=O)C2=O)CC1 (centres undefined) | inactive | 12.3 | inactive
CC(=O)OC(C)OC(=O)C(C)c1ccc(-c2ccccc2)c(F)c1 (centres undefined) | inactive | 9.22 | inactive
